This is an account of results in PubChem BioAssay (EPA / NIEHS).

The target of test [1] is Retinoic acid receptor RXR-alpha (Homo sapiens) (UniProt P19793). Description: ATG_RXRa_TRANS: Attagene TRANS-FACTORIAL HepG2 Assay for human Retinoid X Receptor alpha (RXRa) (AID 2283012; active = hit-call score of the fitted dose curve at least 0.9, where 1 is the maximum). The method, boiled down: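 Transient transfection of human HepG2 with multiple GAL4-UAS reporter constructs; 24 h compound exposure; total RNA isolated, reverse-transcribed, PCR-amplified, 6-FAM labelled, HpaI-cut, resolved by capillary electrophoresis. Positive-direction fit versus DMSO.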
Sequence of Retinoic acid receptor RXR-alpha (Homo sapiens) (P19793 whole entry, looked up, the tested form may be a part): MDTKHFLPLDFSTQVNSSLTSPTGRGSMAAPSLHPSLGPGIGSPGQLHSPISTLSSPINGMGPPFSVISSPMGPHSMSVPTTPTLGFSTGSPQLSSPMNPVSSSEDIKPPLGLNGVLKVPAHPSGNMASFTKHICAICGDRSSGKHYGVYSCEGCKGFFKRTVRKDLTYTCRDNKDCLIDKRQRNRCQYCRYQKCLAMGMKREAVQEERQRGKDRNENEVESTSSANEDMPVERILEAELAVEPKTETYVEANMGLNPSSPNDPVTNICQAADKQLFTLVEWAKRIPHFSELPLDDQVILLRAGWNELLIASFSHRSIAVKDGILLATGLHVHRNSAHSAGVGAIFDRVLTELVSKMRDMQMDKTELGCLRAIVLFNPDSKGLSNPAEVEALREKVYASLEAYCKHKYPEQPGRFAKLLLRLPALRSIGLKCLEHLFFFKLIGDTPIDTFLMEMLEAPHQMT

The target in test [2] is human Retinoid X Receptor beta (RXRb), RXRB (gene 6257) (UniProt P28702). Description: ATG_RXRb_TRANS: Attagene TRANS-FACTORIAL HepG2 Assay for human Retinoid X Receptor beta (RXRb) (AID 2283013; active = hit-call score of the fitted dose curve at least 0.9, where 1 is the maximum). The method, boiled down:
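Transfect HepG2 with GAL4-UAS multi-reporter constructs (chimeric NR-Gal4, TRANS format); dose compound 24 h; isolate RNA, RT-PCR, FAM primer extension, HpaI digest; quantify by capillary electrophoresis; positive direction vs DMSO.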

Read-out in test [3]: E-selectin (Homo sapiens) (UniProt P16581)
Description: BSK_3C_Eselectin: BioMAP Diversity Plus: 3C Assay for Eselectin Biomarker Activity (AID 2283015).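 Also: cell surface E-selectin protein quantified by ELISA 24 h after dosing.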 Particulars: primary human endothelial cells (HUVEC); actives raise or lower the signal. A digest of the protocol:
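Human vascular endothelium from umbilical vein is exposed to test chemicals for 24 h. E-selectin levels are read by ELISA and compared with DMSO controls.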

Read-out in test [4]: Interleukin-1 alpha (IL1a), IL1A (gene 3552)
Description: BSK_BE3C_IL1a: BioMAP Diversity Plus: BE3C Assay for Interleukin-1 alpha (IL1a) Biomarker Activity (AID 2283016). Particulars: primary human bronchial epithelial cells; actives raise or lower the signal. The method, boiled down: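 BE3C primary human bronchial epithelium; cpd 24 h; IL-1a by ELISA; bidirectional fit vs DMSO; parallel SRB (0.1% SRB, 10% TCA fix, 560 nm) for cytotoxicity.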

Read-out in test [5]: Monocyte Chemoattractant Protein-1 (MCP1), CCL2 (gene 6347)
Description: BSK_3C_MCP1: BioMAP Diversity Plus: 3C Assay for Monocyte Chemoattractant Protein-1 (MCP1) Biomarker Activity (AID 2283017). Particulars: primary human endothelial cells (HUVEC); actives raise or lower the signal. The method, boiled down: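 Endothelial cells from human umbilical vein are dosed with chemical, cultured 24 h, then assayed for MCP-1 by ELISA; both increases and decreases are modelled against DMSO controls.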

Read-out in test [6]: Monocyte Chemoattractant Protein-1 (MCP1), CCL2 (gene 6347)
Description: BSK_4H_MCP1: BioMAP Diversity Plus: 4H Assay for Monocyte Chemoattractant Protein-1 (MCP1) Biomarker Activity (AID 2283018). The following applies: primary human endothelial cells (HUVEC); actives raise or lower the signal. The method, boiled down: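 ELISA read-out of MCP-1 from human vascular endothelial primary cells taken at 24 hours after compound exposure. Activity was fitted in both directions relative to DMSO, which served as negative control.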

Read-out in test [7]: Human Leukocyte Antigen - DR isotype (HLADR), HLA-DRA (gene 3122)
Description: BSK_3C_HLADR: BioMAP Diversity Plus: 3C Assay for Human Leukocyte Antigen - DR isotype (HLADR) Biomarker Activity (AID 2283019).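 As to outcome: ELISA of cell-surface HLA-DR on HUVEC 24 h after dosing.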 Particulars: primary human endothelial cells (HUVEC); actives raise or lower the signal. The method, boiled down: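 Endothelial cells from human umbilical vein are treated with test chemical; after 24 h, HLA-DR levels are measured by ELISA. Data are fitted in both directions using DMSO as the baseline.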

Read-out in test [8]: Interleukin-8 (IL8), CXCL8 (gene 3576)
Description: BSK_3C_IL8: BioMAP Diversity Plus: 3C Assay for Interleukin-8 (IL8) Biomarker Activity (AID 2283020). Particulars: primary human endothelial cells (HUVEC); actives raise or lower the signal. The method, boiled down: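 ELISA read-out of IL-8 from human umbilical vein endothelium, measured 24 h after chemical dosing. Activity is expressed relative to DMSO negative control, with both increases and decreases fitted.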

Read-out in test [9]: Monokine induced gamma interferon (MIG), CXCL9 (gene 4283)
Description: BSK_3C_MIG: BioMAP Diversity Plus: 3C Assay for Monokine induced gamma interferon (MIG) Biomarker Activity (AID 2283021). The following applies: primary human endothelial cells (HUVEC); actives raise or lower the signal. The method, boiled down: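 Read-out is ELISA detection of MIG on human umbilical vein endothelial cells, taken 24 h after dosing. Gain or loss of signal was scored relative to DMSO controls using bidirectional curve fitting.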

In test [10] the target is human Vitamin D Receptor (VDR), VDR (gene 7421) (UniProt P11473). Description: ATG_VDR_TRANS: Attagene TRANS-FACTORIAL HepG2 Assay for human Vitamin D Receptor (VDR) (AID 2283022; active = hit-call score of the fitted dose curve at least 0.9, where 1 is the maximum). A digest of the protocol:
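Fluorescence of labelled reporter cDNA fragments, resolved by capillary electrophoresis, gives mRNA induction after 24 h treatment of HepG2 cells carrying transfected Gal4-fusion reporter units. Activity is fitted in the positive direction with DMSO as baseline.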

Test [11] is described as follows: BSK_3C_SRB: Viability Assessment in the BioMAP Diversity Plus: 3C Assay (AID 2283023).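 Also: fitted both ways against DMSO so a hit may be signal rise or drop.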 The following applies: primary human endothelial cells (HUVEC). The method, boiled down:
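Cells were dosed with chemical, cultured 24 h, fixed with 10% TCA, stained with 0.1% SRB and read at 560 nm. Human umbilical vein endothelium was used; DMSO served as negative control and baseline.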

Read-out in test [12]: Matrix Metallopeptidase 1 (MMP1), MMP1 (gene 4312)
Description: BSK_BE3C_MMP1: BioMAP Diversity Plus: BE3C Assay for Matrix Metallopeptidase 1 (MMP1) Biomarker Activity (AID 2283024). Particulars: primary human bronchial epithelial cells; actives raise or lower the signal. A digest of the protocol: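 Human bronchial epithelial cells (BE3C system) exposed to compound for 24 h; MMP1 then quantified by ELISA. Activity was fitted in both directions relative to DMSO.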

The nature of test [13]: BSK_3C_Vis: BioMAP Diversity Plus: 3C Assay for Morphology Visualization (AID 2283025).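 Also: fitted both ways so gain or loss versus DMSO counts.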 Particulars: primary human endothelial cells (HUVEC). A digest of the protocol: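 Chemicals were added to primary human umbilical vein endothelium, cells were incubated 24 h, and morphology was then visualized by light microscopy. Gain or loss of signal was fitted bidirectionally relative to DMSO.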

Read-out in test [14]: Pselectin, SELP (gene 6403)
Description: BSK_4H_Pselectin: BioMAP Diversity Plus: 4H Assay for Pselectin Biomarker Activity (AID 2283026). Particulars: primary human endothelial cells (HUVEC); actives raise or lower the signal. The method, boiled down: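 ELISA read-out of P-selectin on human umbilical vein endothelium after 24 h of dosing. Values derive from bidirectional fitting relative to DMSO. Parallel SRB protein staining flagged overt cytotoxicity.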

Test [15] can be described thus: BSK_BE3C_SRB: Viability Assessment in the BioMAP Diversity Plus: BE3C Assay (AID 2283028). Particulars: primary human bronchial epithelial cells. A digest of the protocol: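 Overt cytotoxicity was assessed as total protein in confluent human primary bronchial epithelial cultures 24 h after chemical addition, using 0.1% sulforhodamine B staining read at 560 nm.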

Read-out in test [16]: Thrombomodulin, THBD (gene 7056)
Description: BSK_3C_Thrombomodulin: BioMAP Diversity Plus: 3C Assay for Thrombomodulin Biomarker Activity (AID 2283029). Particulars: primary human endothelial cells (HUVEC); actives raise or lower the signal. The method, boiled down:
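Read-out is ELISA of thrombomodulin on human umbilical vein endothelium 24 h after chemical dosing. Gain or loss of signal is scored relative to DMSO. Overt cytotoxicity is checked in parallel cultures by sulforhodamine B staining.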

Read-out in test [17]: Vascular endothelial growth factor receptor 2 (Homo sapiens) (UniProt P35968)
Description: BSK_4H_VEGFRII: BioMAP Diversity Plus: 4H Assay for Vascular endothelial growth factor receptor 2 (VEGFR2) Biomarker Activity (AID 2283031). Particulars: primary human endothelial cells (HUVEC); actives raise or lower the signal. A digest of the protocol:
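VEGFRII levels on human vascular endothelial primary cells were determined by ELISA at 24 hours post-dosing, with gain- or loss-of-signal fitted against DMSO controls.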

The target in test [18] is human Thyroid Receptor alpha (THRa1), THRA (gene 7067) (UniProt P10827). Description: ATG_THRa1_TRANS: Attagene TRANS-FACTORIAL HepG2 Assay for human Thyroid Receptor alpha (THRa1) (AID 2283014; active = hit-call score of the fitted dose curve at least 0.9, where 1 is the maximum). The method, boiled down: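 First, HepG2 cells receive multiple GAL4-UAS reporter units and the chimeric receptor. They are then dosed for 24 h, after which RNA is reverse-transcribed, amplified, labelled, HpaI-cut and sized by capillary electrophoresis; gain relative to DMSO is scored.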
Sequence of human Thyroid Receptor alpha (THRa1), THRA (gene 7067) (P10827 whole entry, looked up, the tested form may be a part): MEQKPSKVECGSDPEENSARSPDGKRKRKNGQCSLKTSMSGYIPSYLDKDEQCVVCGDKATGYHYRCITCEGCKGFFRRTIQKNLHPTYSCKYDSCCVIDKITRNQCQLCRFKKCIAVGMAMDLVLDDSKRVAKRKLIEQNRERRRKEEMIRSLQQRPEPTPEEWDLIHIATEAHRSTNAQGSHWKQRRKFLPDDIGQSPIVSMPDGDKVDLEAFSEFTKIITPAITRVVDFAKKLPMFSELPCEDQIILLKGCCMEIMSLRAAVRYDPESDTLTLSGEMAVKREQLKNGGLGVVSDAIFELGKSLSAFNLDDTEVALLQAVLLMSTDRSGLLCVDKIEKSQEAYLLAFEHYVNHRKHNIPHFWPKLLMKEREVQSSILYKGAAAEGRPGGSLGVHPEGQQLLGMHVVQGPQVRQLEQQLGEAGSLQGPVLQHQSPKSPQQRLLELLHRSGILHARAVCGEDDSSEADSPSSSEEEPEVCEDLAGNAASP

Read-out in test [19]: Urokinase-type plasminogen activator receptor (uPAR), PLAUR (gene 5329)
Description: BSK_4H_uPAR: BioMAP Diversity Plus: 4H Assay for Urokinase-type plasminogen activator receptor (uPAR) Biomarker Activity (AID 2283030). The following applies: primary human endothelial cells (HUVEC); actives raise or lower the signal. A digest of the protocol:
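Chemicals are dosed onto human vascular endothelial primary cells (umbilical vein). After 24 h, uPAR is read by ELISA. Gain or loss of signal is fitted relative to DMSO.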

Test [20] can be described thus: BSK_4H_SRB: Viability Assessment in the BioMAP Diversity Plus: 4H Assay (AID 2283027).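 Also: cells exposed to compound for 24 h before staining.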 The following applies: primary human endothelial cells (HUVEC). The method, boiled down: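 Human umbilical vein endothelial cells were dosed with chemical and, after 24 h, fixed with 10% TCA, stained with 0.1% sulforhodamine B, and read at 560 nm to give total protein as a cytotoxicity measure. Bidirectional fitting relative to DMSO control.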

Records with an inconclusive call do not appear. Calls of active or inactive are those of the source. The calls were made as follows, unless noted: active = hit-call score of the fitted dose curve at least 0.9, where 1 is the maximum; inactive = score below 0.9.

Sequence of human Vitamin D Receptor (VDR), VDR (gene 7421) (P11473 whole entry, looked up, the tested form may be a part): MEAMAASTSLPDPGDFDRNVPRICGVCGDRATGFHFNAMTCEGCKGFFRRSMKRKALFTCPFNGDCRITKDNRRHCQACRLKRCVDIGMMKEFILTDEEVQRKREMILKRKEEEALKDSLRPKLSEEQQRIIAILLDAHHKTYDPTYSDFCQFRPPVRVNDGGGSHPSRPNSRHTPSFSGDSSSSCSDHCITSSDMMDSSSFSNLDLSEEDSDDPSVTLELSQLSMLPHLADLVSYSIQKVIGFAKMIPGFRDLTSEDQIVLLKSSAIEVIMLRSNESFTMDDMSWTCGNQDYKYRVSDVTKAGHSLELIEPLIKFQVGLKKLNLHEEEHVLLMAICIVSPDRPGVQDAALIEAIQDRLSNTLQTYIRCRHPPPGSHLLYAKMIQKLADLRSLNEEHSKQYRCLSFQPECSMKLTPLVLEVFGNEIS
Sequence of human Retinoid X Receptor beta (RXRb), RXRB (gene 6257) (P28702 whole entry, looked up, the tested form may be a part): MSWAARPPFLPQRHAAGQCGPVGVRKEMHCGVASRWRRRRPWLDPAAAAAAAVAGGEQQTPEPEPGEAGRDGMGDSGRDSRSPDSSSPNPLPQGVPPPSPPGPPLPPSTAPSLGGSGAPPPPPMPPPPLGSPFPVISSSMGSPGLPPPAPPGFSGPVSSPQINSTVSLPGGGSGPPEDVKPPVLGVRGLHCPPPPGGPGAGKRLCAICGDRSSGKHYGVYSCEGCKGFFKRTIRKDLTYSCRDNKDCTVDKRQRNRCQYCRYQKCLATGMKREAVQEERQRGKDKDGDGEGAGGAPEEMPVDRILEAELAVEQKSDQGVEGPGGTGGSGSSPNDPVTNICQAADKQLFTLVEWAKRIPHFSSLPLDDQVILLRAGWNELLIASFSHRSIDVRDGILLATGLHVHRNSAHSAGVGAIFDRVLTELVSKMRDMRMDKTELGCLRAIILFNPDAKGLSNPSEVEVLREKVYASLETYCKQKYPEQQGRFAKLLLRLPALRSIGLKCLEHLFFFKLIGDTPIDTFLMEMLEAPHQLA
Sequence of E-selectin (Homo sapiens) (P16581 whole entry, looked up): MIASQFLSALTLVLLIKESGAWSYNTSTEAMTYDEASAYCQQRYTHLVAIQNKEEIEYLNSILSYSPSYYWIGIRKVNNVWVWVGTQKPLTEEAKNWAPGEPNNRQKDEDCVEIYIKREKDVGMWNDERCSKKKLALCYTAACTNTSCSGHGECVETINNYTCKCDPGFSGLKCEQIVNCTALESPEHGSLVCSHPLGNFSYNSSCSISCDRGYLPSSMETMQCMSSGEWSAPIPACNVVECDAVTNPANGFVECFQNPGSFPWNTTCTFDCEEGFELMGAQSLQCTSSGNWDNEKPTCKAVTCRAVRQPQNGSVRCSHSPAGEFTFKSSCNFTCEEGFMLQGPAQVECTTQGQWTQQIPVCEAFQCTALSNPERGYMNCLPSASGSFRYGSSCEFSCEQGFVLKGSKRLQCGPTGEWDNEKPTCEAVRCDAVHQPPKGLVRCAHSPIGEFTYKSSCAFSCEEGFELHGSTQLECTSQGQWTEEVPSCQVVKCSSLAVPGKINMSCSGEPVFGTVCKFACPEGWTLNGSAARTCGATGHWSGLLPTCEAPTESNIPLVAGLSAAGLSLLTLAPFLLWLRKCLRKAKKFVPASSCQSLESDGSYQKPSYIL

For `COc1ccc(-n2nc(C(F)F)cc2-c2ccc(S(C)=O)cc2)cc1` (centres undefined), the result in test [1], in test [2], in test [3], in test [4], in test [5] and in test [6] was inactive. Besides, the outcome in test [7], in test [8], in test [9], in test [10], in test [11] and in test [12] was inactive. The outcome in test [13], in test [14], in test [15], in test [16] and in [17] was inactive.

On to `CC(C)CC(C)(O)C#CC(C)(O)CC(C)C` (centres undefined), for which the compound was classed as inactive in test [1], in [2], in test [18], in [3], in test [4] and in [5]. Besides, the result in [7], in [9], in [11], in test [12], in test [13] and in [14] was inactive. In addition, the outcome in test [15], in test [16] and in test [19] was inactive.

What is called AC50 is the midpoint of the concentration-response curve, whichever way the signal moves. Consider `O=C(OC[C@H]1O[C@@H](OC(=O)c2cc(O)c(O)c(OC(=O)c3cc(O)c(O)c(O)c3)c2)[C@H](OC(=O)c2cc(O)c(O)c(OC(=O)c3cc(O)c(O)c(O)c3)c2)[C@@H](OC(=O)c2cc(O)c(O)c(OC(=O)c3cc(O)c(O)c(O)c3)c2)[C@@H]1OC(=O)c1cc(O)c(O)c(OC(=O)c2cc(O)c(O)c(O)c2)c1)c1cc(O)c(O)c(OC(=O)c2cc(O)c(O)c(O)c2)c1`, for which the compound was classed as inactive in [1], in test [2], in [18], in [3], in [9] and in test [15]. Also, in test [16], the outcome was inactive. Moreover, the AC50 in test [4] was 7.85 µM (active); in test [7] it was 9.13 µM (active); in [11] it was 9.7 µM (active); in test [12], 10.8 µM (active); in test [14] it was 6.1 µM (active); in test [19], 3.15 µM (active).

Turning to `CCOC(=O)CC(CC(=O)OCC)(OC(C)=O)C(=O)OCC`, the result in test [1], in test [2], in [18], in test [3], in test [4] and in [5] was inactive. Besides, the result in test [6], in test [7], in test [9], in test [10], in test [11] and in test [12] was inactive. The result in test [13], in test [14], in [20], in test [15], in test [16] and in test [19] was inactive.

As for `C1=CCCC=CCCC=CCC1`, the outcome in test [1], in [3], in test [4], in test [5], in [6] and in test [7] was inactive. Moreover, the result in [8], in [9], in [11], in test [12], in test [13] and in test [14] was inactive. For the same compound, the result in test [20], in [15], in test [16] and in test [19] was inactive. Moreover, the concentration at half-maximal activity (AC50) in [2] was 63.5 µM (active).

As for `Oc1ccc2c(c1)-c1ccccc1C2`, the compound was classed as inactive in test [1], in test [18], in test [3], in [4], in [7] and in test [9]. Further, the compound was classed as inactive in test [10], in test [12], in test [14], in [15], in test [16] and in test [19]. Further, the outcome in test [17] was inactive. The AC50 was 26.2 µM (active) in test [2] and 19.6 µM (active) in test [11].

As to `C1N2CN3CN1CN(C2)C3`, the outcome in test [1], in test [2], in [18], in test [3], in test [4] and in [5] was inactive. The result in [6], in test [7], in test [9], in test [10], in test [11] and in test [12] was inactive. For the same compound, the outcome in [13], in test [14], in test [20], in test [15], in test [16] and in [19] was inactive. Besides, the outcome in [17] was inactive.
